In paper PMC5540273 (PLoS ONE, 2017):

Legend:
Settings in all cases: concentration: 1 μM, replicates: in singlicate; n = 1
[1] = test system: T1, DCAMKL2
T1 construct: gene DCLK2

[2] = test system: T2, DCAMKL3
T2 construct: gene DCLK3

[3] = test system: DDR1
[4] = test system: DDR2
[5] = test system: T3, DLK
T3 construct: gene MAP3K12

[6] = test system: T4, DMPK2
T4 construct: gene CDC42BPG

[7] = test system: DMPK
[8] = test system: T5, DRAK1
T5 construct: gene STK17A

[9] = test system: T6, DRAK2
T6 construct: gene STK17B

[10] = test system: DYRK1A
[11] = test system: DYRK1B
[12] = test system: DYRK2
[13] = test system: EGFR
[14] = test system: EIF2AK1
[15] = test system: EPHA1
[16] = test system: EPHA2
[17] = test system: EPHA3
[18] = test system: EPHA4
[19] = test system: EPHA5
[20] = test system: EPHA6
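Note: KINOMEscan kinase panel screen.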

| SMILES | %Inh [1] | %Inh [2] | %Inh [3] | %Inh [4] | %Inh [5] | %Inh [6] | %Inh [7] | %Inh [8] | %Inh [9] | %Inh [10] | %Inh [11] | %Inh [12] | %Inh [13] | %Inh [14] | %Inh [15] | %Inh [16] | %Inh [17] | %Inh [18] | %Inh [19] | %Inh [20] |
| --- | --- | --- | --- | --- | --- | --- | --- | --- | --- | --- | --- | --- | --- | --- | --- | --- | --- | --- | --- | --- |
| COc1cccc(CC(=O)N2CCc3cc(-c4cn(C)c5ncnc(N)c45)ccc32)c1 [GSK2608899] | 0% | 14% | 97% | 27% | 36% | 53% | 25% | 4% | 0% | 6% | 22% | 22% | 23% | 87% | 0% | 0% | 19% | 4% | 5% | 10% |
| Cc1cccc(Nc2nc(NCCN)ncc2C(N)=O)c1 [GSK1292139] | 0% | 0% | 0% | 20% | 62% | 60% | 14% | 58% | 68% | 2% | 27% | 33% | 15% | 0% | 14% | 0% | 64% | 0% | 0% | 0% |
| O=C(O)C(F)(F)F.O=c1[nH]ccc2nc(N[C@@H]3CCNC3)nc(Nc3cc(Cl)cc(Cl)c3)c12 [GSK2188764] | 52% | 82% | 0% | 18% | 43% | 41% | 98.3% | 99.7% | 79% | 3% | 21% | 36% | 25% | 18% | 6% | 0% | 72% | 0% | 0% | 0% |
| N#CC1(c2cccc(C(=O)Nc3cccc(Oc4ccc5nc(NC(=O)C6CC6)sc5n4)c3)c2)CC1 | 0% | 0% | 98.6% | 99.2% | 0% | 6% | 5% | 2% | 7% | 0% | 1% | 0% | 36% | 0% | 76% | 97.1% | 50% | 81% | 89% | 91.3% |
| CCOc1nccc(-c2c(-c3ccc(F)cc3)ncn2C2CCNCC2)n1 [SB-249175] | 24% | 10% | 0% | 7% | 0% | 75% | 15% | 0% | 0% | 1% | 50% | 6% | 9% | 45% | 10% | 0% | 13% | 4% | 0% | 7% |
| COc1cc(Nc2ccnc3cc(-c4ccncc4)ccc23)cc(OC)c1OC.Cl [GW494610] | 0% | 0% | 57% | 81% | 47% | 46% | 0% | 0% | 0% | 12% | 0% | 4% | 58% | 0% | 96.9% | 83% | 48% | 48% | 37% | 0% |
| CN(C)CCOc1ccc(-c2cc(-c3ccc(Cl)c(O)c3)c(-c3ccncc3)[nH]2)cc1.Cl.Cl [SB-684387] | 0% | 10% | 56% | 38% | 14% | 41% | 29% | 20% | 0% | 0% | 30% | 18% | 38% | 31% | 51% | 16% | 19% | 10% | 0% | 32% |
| COc1cccc(C2=C(Nc3cccc(O)c3)C(=O)NC2=O)c1 [SB-390771] | 0% | 31% | 0% | 17% | 26% | 0% | 0% | 0% | 0% | 57% | 24% | 9% | 41% | 3% | 0% | 29% | 0% | 27% | 0% | 24% |
| CCn1c(-c2nonc2N)nc2c(-c3ccccc3)ncc(OCCCN)c21.O=C(O)C(F)(F)F.O=C(O)C(F)(F)F [GSK260205] | 9% | 70% | 26% | 31% | 0% | 100% | 0% | 5% | 2% | 23% | 0% | 14% | 56% | 90.8% | 24% | 0% | 12% | 0% | 0% | 0% |
